The values below come from PubChem BioAssay AID1220 (Sanford-Burnham Center for Chemical Genomics, 2008).

The campaign covered roughly 190,000 compounds. About 1,300 (0.68%) were called active. Cut-off read from the data, not from the text of the source: active = inhibition above about 50%; inactive = the rest. Only a selection was taken, and actives are over-represented in it overall.

The target in this experiment is Mannose-6-phosphate isomerase (Homo sapiens) (UniProt P34949). The experiment in a line: human PMI inhibitors, high substrate, primary screen, biochemical, fluorescence intensity, high mannose 6-phosphate (AID 1220). As to conditions: recombinant PMI enzyme, coupled fluorescence intensity; at 20 µM; active compounds read high.
Chain of Mannose-6-phosphate isomerase (Homo sapiens) (P34949 whole entry, looked up): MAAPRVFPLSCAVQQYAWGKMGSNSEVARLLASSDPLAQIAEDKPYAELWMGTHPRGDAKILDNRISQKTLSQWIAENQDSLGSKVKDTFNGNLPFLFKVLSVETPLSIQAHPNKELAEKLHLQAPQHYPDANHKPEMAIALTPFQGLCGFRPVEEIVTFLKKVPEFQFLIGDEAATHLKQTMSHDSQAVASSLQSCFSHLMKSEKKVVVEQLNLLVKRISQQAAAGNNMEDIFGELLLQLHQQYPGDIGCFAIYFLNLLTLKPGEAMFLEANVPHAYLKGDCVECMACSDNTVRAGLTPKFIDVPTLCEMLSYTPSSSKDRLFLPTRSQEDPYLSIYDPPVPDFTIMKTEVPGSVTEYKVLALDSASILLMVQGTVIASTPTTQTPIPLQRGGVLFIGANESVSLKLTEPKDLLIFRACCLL
As for `O=C(CN1C(=O)NC2(CCCCCC2)C1=O)NC1CCCCCCC1`, the inhibition (in general, the drop in the measured response relative to a control, in per cent) was -3.9% (inactive).
Then `CCCC1C2CN(C(C)C)CC=C2C(C#N)=C(N)C1(C#N)C#N` (configuration not stated), with 60.7% (active); and `COC(=O)C1=C(C)NC(C)=C(C(=O)OC)C1c1ccccc1[N+](=O)[O-]`, with 79.4% (active); and `C#CCOC(=O)Nc1cccn(Cc2c(Cl)cccc2Cl)c1=O`, with -71% (inactive).
On to `O=C(Nc1ccc(N=Nc2ccccc2)c(NC(=O)C2CCCO2)c1)C1CCCO1` (configuration not stated), for which the inhibition was 9% (inactive).
With `CCCS(=O)(=O)c1ccc(COC(=O)c2ccc(NC(C)=O)cc2)cc1`, the inhibition was -0.1% (inactive).
With `CC12CN3CC(C)(CN(C1)C3c1c[nH]c3ccccc13)C2=O` (configuration not stated), the inhibition is 3.5% (inactive).
Then `O=C(CCNc1ccc(Br)cc1)c1cccc([N+](=O)[O-])c1`, with 40.5% (inactive).
Regarding `CCOC(=O)C(NC(=O)Nc1cccc(C)n1)(OCC(F)(F)F)C(F)(F)F` (configuration not stated), the inhibition was 59.1% (active).
Turning to `CCc1ccc2c(c1)CCCN2C(=O)c1ccccc1C(=O)O`, the inhibition was -10% (inactive).
Then `O=C(CSc1nnnn1CCCO)Nc1ccc2c(c1)OCO2`, with -12.3% (inactive).
Regarding `C=CCNC(=O)CN(c1ccccc1OCC)S(=O)(=O)c1ccc(C)cc1`, the inhibition is 9.1% (inactive).
For `O=C1CC(NCc2ccc3c(c2)OCO3)C(=O)N1CCc1ccccc1` (configuration not stated), the inhibition was 1% (inactive).
The figure for `Cc1cc(NC(=O)c2ccco2)ncc1NC(=O)CCc1ccccc1` is 34.9% (inactive).
The figure for `O=C(O)Cn1c2c(c3ccccc31)CCCC2` is 58.5% (active); for `NC(=O)c1cccc(S(=O)(=O)N2CC(c3ccccc3)CC2=O)c1` (configuration not stated) it is 5.1% (inactive).
The figure for `Cc1cc(C)n2c(Nc3ccc4c(c3)OCCO4)c(-c3ccc(C)o3)nc2n1` is 0.2% (inactive); for `CCOCCCNC(=S)Nc1cc(OCC)c(NC(=O)c2ccco2)cc1OCC` it is 44.5% (inactive); for `COc1ccc(N2C(=O)CC(n3c(CCCCO)nc4ccccc43)C2=O)cc1` (configuration not stated) it is -9.5% (inactive).
For the molecule `COc1ccccc1-n1c(=S)[nH]c2c(sc(=S)n2-c2ccccc2)c1=O`, the inhibition is -3.7% (inactive).
The figure for `CC(=O)N/N=C/c1c(C)[nH]n(-c2ccccc2)c1=O` is 7.9% (inactive); for `O=C(CSc1nnc(-c2ccco2)o1)NC1CCCCCC1` it is -4.7% (inactive).
The figure for `O=C(Nc1nn[nH]n1)c1cccc([N+](=O)[O-])c1` is 1.8% (inactive); for `CCCn1c(SCC(=O)C(C)(C)C)nc2ccccc21` it is -8.2% (inactive); for `COCc1ccc(O)c2ncccc12` it is 22.6% (inactive).
The figure for `CCCCC1NC(=S)N(C2CCCCC2)C1=O` (configuration not stated) is -7.2% (inactive); for `COc1cc(/C=N/N2CCOCC2)ccc1OCc1ccccc1` it is -7.2% (inactive).
